The record followed here is PubChem BioAssay AID652010 (The Scripps Research Institute Molecular Screening Center, 2013).

SMILES strings stand for the structures. In all, about 370,000 compounds went through this assay and about 4,100 (1.1%) were called active. This excerpt belongs to a sample that is enriched for actives. Values without a mark were called inactive.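 Rule for the calls: active = inhibition above the mean over all tested compounds plus 3 SD (cut at about 3.6% in these data); inactive = the rest.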

The assay is described as follows: relief of DAX-1 repression of SF-1 activity – cell-based, luminescence, SF-1 (NR5A1), full-length DAX-1, primary screen (AID 652010).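 Note: 0% = DAX-1 cells with DMSO and 100% = cells lacking DAX-1 with DMSO; higher inhibition means more luminescence from relief of DAX-1 repression.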 As to conditions: HEK293T StAR-luciferase reporter, SF-1/DAX-1 repression relief; at 6.8 µM; active compounds read high.
Take `N#Cc1cccc(OC(=O)c2ccc3c(=O)n4c(nc3c2)CCC4)c1`: the inhibition is -0.02%.
`COc1cc(OC)c(C(=O)NNC(=O)c2ccccc2-n2cccc2)cc1OC`: the inhibition is 0.07%.
As for `O=C(NC1CCCCN(Cc2ccc(Cl)cc2)C1=O)c1ccc(Br)cc1` (stereo not drawn), the figure is -1.64%; as for `CCOC(=O)c1cccnc1NC(=O)c1ccncc1`, 0.42%.
`COc1ccccc1CCC(=O)OCC(=O)N1CCN(S(=O)(=O)c2ccc(C)cc2C)CC1`: the inhibition is 4.53% (active).
For the compound `O=C(/C=C/c1ccccc1)Nc1nnc(SCC(=O)c2ccc3ccccc3c2)s1`, the inhibition was 0.17%.
In the case of `O=C1[C@@H]2C(c3cccnc3)=NO[C@@H]2C(=O)N1c1ccc(Cl)cc1Cl`, the inhibition is -0.39%.
Regarding `Cc1ccc(-c2nc(C3CCCN(S(=O)(=O)c4ccc(Br)s4)C3)no2)cc1` (stereo not drawn), the inhibition was 0.62%.
In the case of `CS(=O)(=O)N(CC(=O)Nc1ccc(F)cc1)C1CCCCC1`, the inhibition is -0.02%.
As for `CNc1ccc([N+](=O)[O-])cc1C(=O)O`, the figure is 0.42%; as for `C#CCN([C@H](C(=O)OC)C(C)CC)S(=O)(=O)c1ccccc1Br` (stereo partly drawn), -0.34%.
As for `CSCCC(NC(=O)c1ccco1)C(=O)OCC(=O)Nc1ncc(Cl)c(C)c1Cl` (stereo not drawn), the figure is -0.11%.
Take `O=C(NCC1(N2CCCCC2)CCCCC1)c1ccc(NS(=O)(=O)c2ccc(F)cc2)cc1`: the inhibition was 10.6% (active).
With `O=C(OC12CCCN(C1)/C(=C/c1cccnc1)C2)C1CCCC1` (stereo not drawn), the inhibition is -1.73%.
As to `Cc1cc(NC(=O)Nc2ccccc2[N+](=O)[O-])no1`, the inhibition was -0.12%.
In the case of `Clc1ccc(Nc2ccc3ccccc3n2)cc1`, the inhibition is 2.89%.
In the case of `Clc1ccc(-c2cc(-c3ccccn3)on2)c(Cl)c1`, the inhibition is 3.68% (active).
In the case of `Cc1c(C=O)c2ccccc2n1CCOc1ccccc1`, the inhibition is -1.1%.
On to `CN(C)S(=O)(=O)c1cc(C(=O)Nc2ccn(C)n2)c(Cl)cc1Cl`, for which the inhibition is -0.84%.
As for `CC[C@]12c3[nH]c4cc(CCC(=O)N(C)C)ccc4c3CCN1C(=O)[C@@H](CC(=O)NCc1ccco1)C[C@@H]2C(=O)N1CCN(C(=O)c2ccco2)CC1`, the inhibition was 0.22%.
Regarding `O=C(CCc1ccccc1F)N1CCN(c2ccccc2)CC1`, the inhibition was -0.1%.
With `CN1CCN(c2ccc(NC(=O)c3ccc4c(c3)OCCO4)cc2Cl)CC1`, the inhibition is 4.89% (active).
For `O=C(NCCc1cccc(F)c1)C1CCCN(c2nc3ccccc3s2)C1` (stereo not drawn) the value was 0.01%; for `Cc1ccc(Cn2cc(COC(=O)N(C)Cc3ccccc3)nn2)cc1`, -0.12%; for `CCOC(=O)[C@]12CCCC3=C1N(CCC3)C(=O)[C@@H](CC(=O)NCC13CC4CC(CC(C4)C1)C3)C2`, -1.84%.
As for `COc1ccc(NC(=O)CSCc2ccc([N+](=O)[O-])cc2)cc1OC`, the inhibition was 0.2%.
Turning to `COc1ccc(C(C#N)=C2C=CC(=NO)c3ccccc32)cc1`, the inhibition was 4.3% (active).
In the case of `CCNc1nc(-c2cc3ccccc3o2)cs1`, the inhibition was 4.18% (active).
Turning to `COc1ccc(-c2cc(-c3nnc(SCC(=O)Nc4cccc5ccccc45)n3N)[nH]n2)cc1`, the inhibition was -0.22%.
Consider `Clc1ccc(-c2cc(C3CCNCC3)[nH]n2)c(Cl)c1`, for which the inhibition was -0.17%.
Consider `COc1ccc(-c2csc3nc(-c4ccccc4F)oc(=O)c23)cc1OC`, for which the inhibition is -0.99%.
As for `COc1ccc(N2CCN(CCNS(=O)(=O)c3ccc(Cl)s3)CC2)cc1`, the figure is -1.29%; as for `Cc1sc(NC(=O)c2ccc3ncsc3c2)c(C(N)=O)c1C`, 10.2% (active).
As for `CC(CCN1CCC(C(O)(c2ccccc2)c2ccccc2)CC1)Oc1ccc(Cl)cc1` (stereo not drawn), the figure is 0.18%; as for `Cc1ccc(OCC(=O)Oc2ccccc2[N+](=O)[O-])cc1`, 0.05%; as for `CCOc1cccc(/C=C/c2ccc3ccccc3n2)c1OC(C)=O`, 5.71% (active).
`O=C(CSc1nc2ccccc2s1)N=Nc1c(O)[nH]c2ccccc12`: the inhibition is 0.2%.
As for `O=C(NCCCc1ccccc1)c1cc(COc2c(F)cccc2F)on1`, the figure is 1.02%; as for `Cc1cc(NC(=O)COn2nnc3ccccc32)no1`, 0.82%; as for `COc1ccc(N2C(=O)CN=C2Nc2cccc(C)c2C)cc1OC`, -0.59%.
Consider `CC1CCCN(c2cccc3c2S(=O)(=O)N(Cc2ccc(F)cc2)[C@@H](C)[C@H](c2ccccc2)O3)C1` (stereo partly drawn), for which the inhibition is 1.64%.
Consider `CC1CC(C)CN(CCCNC(=O)c2csc3c2CCCCC3)C1` (stereo not drawn), for which the inhibition was 0.43%.
As for `CCOC(=O)C1CSCCS(=O)(=O)N1Cc1ccc(Cl)cc1` (stereo not drawn), the figure is -1.28%; as for `O=C(COc1ccc(-c2ccccc2)cc1)NN=C1CCCC1`, -1.32%; as for `Cn1c(-c2ccco2)nc2cc3ccccc3cc21`, 4.28% (active).
On to `COc1ccc(NC2=CC(=S)NC(C)(C)C2)cc1`, for which the inhibition is -0.32%.
With `Cc1ccc(S(=O)(=O)N(NC2=NS(=O)(=O)c3ccccc32)C(=O)c2ccccc2)cc1`, the inhibition was 0.29%.
For `O=C(CSCc1ccccc1)N1CCc2ccccc21`, the inhibition is 3.64% (active).
Regarding `COC(=O)c1ccc(CNC(=O)c2ccc3oc(C(C)C)nc3c2)cc1`, the inhibition is 4.25% (active).
`COc1ccc(C2=Nc3cc(C)ccc3OC2)cc1`: the inhibition is 4.81% (active).
Take `CC1CCN(C(=O)COC(=O)c2cc(=O)[nH]c3ccccc23)CC1`: the inhibition is 9.38% (active).
As for `Cc1ccc(N/N=C2\COC(C)(C)CC2=O)cc1`, the figure is -0.09%; as for `CCC1CCc2c(sc(NC(C)=O)c2C#N)C1` (stereo not drawn), -0.35%.
For the compound `Nc1nc2c(ncn2[C@@H]2O[C@H](C(=O)N[C@H](Cc3ccccc3)C(=O)NCC3CCCCC3)[C@@H](O)[C@H]2O)c(=O)[nH]1`, the inhibition is 1.02%.
As for `COc1ccc(S(=O)(=O)N(C)CC(=O)Nc2ccc3c(c2)OCCO3)cc1OC`, the figure is 0.16%; as for `COCc1cc(N2CCN(C(=O)OC(C)(C)C)C[C@@H]2C)ccc1N1CCN(Cc2ccccc2)[C@H](C)C1`, -0.7%.
With `CCn1c(SCC(=O)NCC2CCCO2)nc2ccccc21` (stereo not drawn), the inhibition was 0.35%.
In the case of `CC(=O)C1=C(C)N(Cc2ccc(Cl)cc2)C(=S)NC1c1ccc(F)cc1` (stereo not drawn), the inhibition was 0.31%.
As to `COc1cccc(-c2cnc(OC(C)(C)C)nc2OC(C)(C)C)c1`, the inhibition is -0.07%.
As for `O=C(Nc1ccc(NC(=O)c2cccs2)cn1)c1ccco1`, the inhibition was 5.96% (active).
For `COc1cccc(Cn2cc(COC(=O)Nc3ccc(F)cc3)nn2)c1` the value was -0.2%.
Turning to `O=C(CCS(=O)(=O)Cc1ccccc1)Nc1ccc2c(c1)OCCO2`, the inhibition was -0.13%.
As to `CC(C)CNC(=O)OCc1cn(Cc2ccc(F)cc2)nn1`, the inhibition was -0.13%.
For `COc1ccc(NC(=O)C2=CC(c3ccc(OC)c(OC)c3)=NS(=O)(=O)N2C)cc1` the value was -5%; for `O=C(NCCc1c[nH]c2ccccc12)c1cc2ccccc2oc1=O`, 6.37% (active); for `Cc1ccc(NC(=O)C2(N3CCC3=O)CCCCC2)cc1`, -0.08%.
For `O=[N+]([O-])c1ccc2c(c1)C(O)n1nc(-c3ccccc3)nc1S2` (stereo not drawn) the value was -0.33%.
On to `Cc1cc(C)cc(N(CCC#N)C(=O)CN2C(=O)NC3(CCCC3)C2=O)c1`, for which the inhibition was -0.09%.
With `O=C(Nc1ccccc1)N1CCN(Cc2nc3ccccc3c(=O)[nH]2)CC1`, the inhibition was -0.16%.
For the compound `CCOC(=O)[C@@]12CCC3=C1N(CCC3)C(=O)[C@H](CC(=O)N1CCN(C(=O)c3ccco3)CC1)C2`, the inhibition is 0.29%.
`COc1ccc(S(=O)(=O)n2nc(C)c(S(=O)(=O)N3CCOCC3)c2C)cc1`: the inhibition is -0.25%.
For `COc1cc(C(C)=O)ccc1OC(=O)CN1C(=O)c2ccccc2C1=O`, the inhibition was -0.4%.
With `CC(CCN1CCC(C(O)(c2ccccc2)c2ccccc2)CC1)Oc1ccc([N+](=O)[O-])cc1Cl` (stereo not drawn), the inhibition is -0.6%.
For the compound `COc1ccc(Nc2ccc3ccccc3c2)cc1`, the inhibition is 3.94% (active).
For the compound `CN(C)CC(=O)N[C@@H]1C[C@@H]2O[C@H](CO)CC[C@@H]2O[C@@H]1CCc1ccc(C#Cc2ccccc2)cc1`, the inhibition was -1.24%.
Consider `C#CCN1CC(C)/C(=N/O)CC1C` (stereo not drawn), for which the inhibition is 0.13%.
Turning to `Cc1ccc(C(=O)NN(CCC#N)C2=NS(=O)(=O)c3ccccc32)cc1`, the inhibition is 0.06%.
As for `CN1CCN(C(=O)c2ccc(NC(=O)c3ccc(Br)o3)cc2)CC1`, the figure is 0.03%; as for `Clc1ccc(Nc2nc(-c3cccs3)cs2)nc1`, 5.93% (active); as for `COc1ccc(-n2c(SCC(=O)Nc3ccc4c(c3)OCCO4)nnc2-c2ccc(Cl)cc2)cc1`, 0.07%.
Consider `COc1cccc(CNC(=O)[C@H]2CCCN2C(=O)[C@H]2CCCN2C(=O)c2cc(F)cc(F)c2)c1`, for which the inhibition is 0.51%.
Turning to `Cc1cc(C)nc(NC(=O)/C=C/c2ccc(Cl)cc2)n1`, the inhibition is 0.12%.
For `O=C(Nc1ccc(S(=O)(=O)N2CCCCC2)cc1)c1cnccn1` the value was 0.17%.
With `C=CCN(CC=C)C(=O)CN1C(=O)c2ccccc2C1=O`, the inhibition is -0.48%.
`COc1ccc(C=C(C#N)C#N)c(CSc2ccccn2)c1`: the inhibition was -0.31%.
In the case of `Cc1ccc(OCCC(=O)Nc2ccc(S(=O)(=O)Nc3nccs3)cc2)cc1`, the inhibition was -0.38%.
In the case of `COc1cccc(CNC(=O)C2CCCN(c3nc4ccccc4o3)C2)c1OC` (stereo not drawn), the inhibition was -1.08%.
In the case of `O=C(NCc1ccco1)C1CCCN(S(=O)(=O)c2ccc(Cl)s2)C1` (stereo not drawn), the inhibition is -1.13%.
